# Experimental data taken from ChEMBL document CHEMBL4513216, “Probing the Open Global Health Chemical Diversity Library for Multistage-Active Starting Points for Next-Generation Antimalarials” (ACS Infect Dis, 2020).
# About 8,600 (12%) of roughly 69,000 compounds showed an effect of 50% or more. For the sample, strong results were picked, then their nearest neighbours and some compounds at random.
# Tested on: Plasmodium berghei
# Test: Screen against P. berghei liver stage (PbLuc), transformed with Luciferase, at 10uM
# Assay type: functional, HepG2
# Details: tested at 10 uM
row,SMILES,INHIBITION
1,COc1cccc(Nc2nc(C3CCCNC3)c3sc(C)c(C)n23)c1 (stereo not given),11.65%
2,Cc1cc(CN(C)C2CCCN(Cc3noc(C4CC4)n3)C2)no1 (stereo not given),53.8%
3,O=C(N1CCCC1)N1CCc2ncnc(C3CCOC3)c2CC1 (stereo not given),31.8%
4,COc1cccc(F)c1-c1c[nH]c(C)n1,11.8%
5,COCCN1CC[C@@H](OC)[C@@H]1Cc1ccccc1,-34.7%
6,CCOCc1cnc2n1CCN(Cc1nc(C)cs1)C2C (stereo not given),41%
7,COCC1CC2(CCN(C(=O)c3cnc4ccccc4c3)CC2)CO1 (stereo not given),42.1%
8,CCc1n[nH]c(C2CN(C(=O)c3nc(C)ncc3Cl)CCO2)n1 (stereo not given),37.5%
9,Cc1noc2ncc(C(=O)N3CCCC(n4ccnc4C)C3)cc12 (stereo not given),32.3%
10,COc1cccc(CC(=O)N2CCc3ncnc(C)c3CC2)c1,61.5%
11,Cc1cc(NCCCNc2cccnc2)n2nc(C)c(C)c2n1,3.945%
12,CC1(C(=O)N2CCSCC2)CNCCO1 (stereo not given),34.825%
13,NS(=O)(=O)N1CCc2ccc(NC(=O)CCc3ccncc3)cc21,38.5%
14,CCCN1C[C@@H]2CC[C@H]1CN(Cc1cccc(-n3cccn3)c1)C2,48.2%
15,CN1CCCN(S(=O)(=O)c2cccc(C(=O)N3CCCCCC3)c2)CC1,36%
16,Fc1ccccc1CN1CCCN(c2ncnc3[nH]ccc23)CC1,26.9%
17,CC1(C)CC(N(Cc2ccncc2)Cc2cccnc2)CC(C)(C)N1,50.1%
18,Cc1ccc2nc(CNCCCOc3ccccc3)cc(O)c2c1 [UCSF924],75.7%
19,CC(=O)N(C)Cc1ccccc1NC(=O)c1cnn(C)c1C,-18.7%
20,CCN1C(=O)CCCC12CCCN(C(=O)c1cc(C)oc1C)C2 (stereo not given),-17.1%
21,O=C1N(CC2CC2)CCC12CCCN(c1ncc(F)cn1)C2 (stereo not given),42.4%
22,O=C(c1ccccc1)N1CCC[C@]2(C[C@@H](Oc3ncccc3F)CO2)C1,5.96%

row,SMILES,INHIBITION
1,COc1cc2nc3n(c(=O)c2cc1OC)CCN(C(=O)C1CC1)CC3,35.2%
2,O=S(=O)(NCc1cn2ccccc2n1)N1CCOCC1,-38.6%
3,CN(CC(=O)N(C)C(c1ccc(Cl)cc1)c1cccnc1)C1CC1 (stereo not given),3.19%
4,CNC(=O)[C@@]12CCC3(CCN(C(=O)C(C)C)CC3)[C@@H]1CN(S(C)(=O)=O)C2,26.3%
5,Clc1cncc(N2CCCC2c2nnc3n2CCCCC3)n1 (stereo not given),-22.4%
6,CN1CC(Oc2ccccc2)=NC(SCC(=O)c2ccccc2)=N1,1.98%
7,CCc1cnc2c(c1NCc1ccncc1)c(=O)n(C)c(=O)n2C,2.3%
8,O=C(Nc1ccc(CCN2CCC(O)CC2)cc1)C1CCCOC1 (stereo not given),20.06%
9,COCc1cn(CC2CCN(Cc3nc(C)c[nH]3)CC2)nn1,-7.85%
10,CCN(CC)C(=O)CCCNC(=O)c1csc(NC2CC2)n1,28%
11,COc1ccc(-c2noc(C(N)CCSC)n2)cc1OC (stereo not given),46.6%
12,O=C(O)c1c(-c2cccnc2)ncc2c1CCN(Cc1ccccn1)C2,-33.9%
13,NCCC(=O)N1CCC2(CC1)CN(C(=O)Cc1ccc(Cl)cc1)CCO2,64.8%
14,Cc1nc(CN(C)CC2CCCN2c2cccnn2)oc1C (stereo not given),-27.8%
15,CC(Cc1ccco1)NC(=O)Nc1ccc(N2CCCC2)nc1 (stereo not given),21.425%
16,Cc1c(C(=O)NC2CCCOC2)nnn1-c1ccccc1 (stereo not given),17.1%
17,CC(C)c1noc(CCC(=O)NC2CCS(=O)(=O)C2)n1 (stereo not given),-12.2%
18,O=C(Nc1cc(C(F)(F)F)c[nH]c1=O)C1CCNCC1,11.9%
19,Cc1ccc(C(NC(=O)C2CC2)c2cccc(S(C)(=O)=O)c2)cc1 (stereo not given),52.5%
20,O=C(CCc1ccccc1F)N1CCCC(OCc2cccnc2)C1 (stereo not given),48.8%
21,COc1cc(C)nc(N2CCN(C(=O)c3cccc(C#N)c3)CC2)n1,8.64%
22,CS(=O)(=O)N[C@@H]1CN(Cc2ccco2)C[C@@H]2CCCO[C@@H]21,5.96%

row,SMILES,INHIBITION
1,CN1C[C@H]2CC[C@@H](CC1=O)N2C(=O)c1cc2ccccc2[nH]c1=O,-7.53%
2,COCCOc1ncccc1CNC(=O)N1CCOCC1,44.3%
3,C=C(Cl)CN(C)C1CCN(CCc2ccccn2)CC1,35.9%
4,CCCN1CCCn2c(nc(CNC(=O)c3ccsc3)cc2=O)C1,18.5%
5,c1ccc(-c2cccc(N3CCC(NCCc4cscn4)CC3)c2)cc1,69.9%
6,CCc1nnc(CN(C)Cc2cccc(C(=O)Nc3nccs3)c2)o1,70.9%
7,CS(=O)(=O)N1CC[C@]2(O)CCN(c3cc(C#N)ccn3)C[C@@H]2C1,52.2%
8,Cc1nc(CN2Cc3nccn3CC(CN3CCCC3)C2)cs1 (stereo not given),-29.3%
9,Cc1nn(C)c(C)c1C1COCCN1C(=O)c1ccc(Cl)o1 (stereo not given),-16%
10,Cn1nc2c(cc1=O)CN(Cc1nc(-c3ccsc3)no1)CC2,-7.31%
11,CS(=O)(=O)N1CCCC12CCCN(S(=O)(=O)c1ccc(F)c(F)c1)C2 (stereo not given),-0.371%
12,Cc1cc(C(F)(F)F)nc(C2CCCN2S(C)(=O)=O)n1 (stereo not given),20.2%
13,CCS(=O)(=O)N1CCC2(CN(c3ccsc3)C(=O)CN2C)C1 (stereo not given),1.9%
14,Cc1n[nH]c(C)c1CNCC(O)c1cccc(Cl)c1 (stereo not given),46%
15,O=c1c(S(=O)(=O)N2CCCC2)cccn1Cc1c(F)cccc1Cl,7.92%
16,CCN1CC2(CC1=O)CN(Cc1cnn(C)c1)CCN(C(C)=O)C2 (stereo not given),-2.53%
17,CCn1c(CC2CCN(C(=O)c3cc(C(C)C)n[nH]3)CC2)n[nH]c1=O,41.5%
18,c1cc(-c2nnc([C@H]3CCN(C4CCCCC4)C3)o2)ccn1,-5.77%
19,CCCn1ncc(C2CC(=O)NCc3nc4cc(C)ccn4c32)c1C (stereo not given),71.5%
20,Cc1noc(NC(=O)c2ccc(Br)s2)n1,85.9%
21,O=C(CNc1cc(-n2cnnn2)ccc1F)Nc1ccccc1Cl,41.4%
22,Cc1nc(CN2CCCC(NCc3sccc3C)C2)no1 (stereo not given),48.4%

row,SMILES,INHIBITION
1,O=C(c1ccc(Cl)s1)N1CCCn2nc(CN3CC[C@H](F)C3)cc2C1,45%
2,CCOCCNC(=O)c1cc(COc2cncc(Cl)c2)on1,29%
3,COc1cccc2c1ccn2CCC(=O)N1CCC(C(=O)O)CC1,25.1%
4,CNS(=O)(=O)c1ccc(C)c(C(=O)NCCNc2ncccn2)c1,-7.81%
5,Cc1cc(CN(C)CC2CCCN(CCc3ccc(Cl)cc3)C2)[nH]n1 (stereo not given),86.6%
6,O=C(Cc1ccccn1)N1CCC2(CC1)CN(CC1CC1)C(=O)CO2,15.3%
7,N#Cc1cc(F)ccc1Cn1cnc(C2CCC2)cc1=O,26.6%
8,CCNC(=O)c1ccc2c(c1)nc1n2CCN(C(C)C)C1,-17.2%
9,COc1ccc(C(=O)N2C[C@@H](NC(=O)N(C)C)[C@H](C(C)C)C2)c(OC)n1,54.6%
10,COc1ccc(CCNC(=O)C(C)Nc2ccc(C)c(C)c2)cc1 (stereo not given),58.5%
11,OC(CN1CCN(Cc2cccc(F)c2)CC1)C1CC1 (stereo not given),-16.5%
12,O=C(NCCN1CCCCCC1=O)c1ccn(-c2ccc(F)cc2)n1,13.3%
13,Cc1ccc2c(c1)OC(C)CN2C(=O)CCc1cccnc1 (stereo not given),43.4%
14,CS(=O)(=O)N1CCN(c2ccnc(N3CCCC3)n2)CC1,50.8%
15,c1ccc(NC[C@@H]2CCC[C@@H]3CN(Cc4nccs4)C[C@@H]32)nc1,51.2%
16,COCCOc1cccc(CNCc2ccc(-n3cncn3)nc2)c1,-9.8%
17,CCOCCN1CCN(C=C2NN=C(c3occc3C)O2)CC1CC (stereo not given),76.7%
18,O=C(NCC1(O)COCCN(Cc2ccc(O)cc2)C1)c1cnccn1 (stereo not given),-42.9%
19,CCn1cc(CN2C[C@@H]3CCCN3C[C@H]2CCSC)cn1,35.2%
20,CCc1nc(C2CCCN(C(=O)c3cccc(C(N)=O)c3)C2)no1 (stereo not given),19.5%
21,CCOc1ccc(CNC(=O)N(C)Cc2ncnn2C)cc1C,49%
22,Cc1c(C2CC(=O)Nc3c2cnn3C(C)(C)C)cnn1C (stereo not given),-56.7%

row,SMILES,INHIBITION
1,CCc1nc2c(c(C)c(C)n2Cc2cccnc2)c(N)c1C,29.1%
2,c1ccc(Cn2cc(CNC3CCc4ncnn4C3)cn2)cc1 (stereo not given),39.5%
3,Cc1nnc(Cn2cc(I)cc(C)c2=O)o1,22.5%
4,COC(=O)c1ccc(C(=O)NCC2(O)CCOCC2)cc1,36.3%
5,Cc1ccc(NC(=O)c2ncc(C(N)=O)cc2Cl)cc1F,-10.8%
6,CC(=O)N1CCC2(CCN(C(=O)c3ccc(F)c(C(F)(F)F)c3)C2)C1 (stereo not given),17.1%
7,CCc1c(C(=O)NCC2CCS(=O)(=O)C2)cnn1-c1ccccc1 (stereo not given),4.71%
8,CC(NC(=O)CCOc1cccc(F)c1)c1nnc2n1CCC2 (stereo not given),33.7%
9,O=C(C1CCOC1)N1CCc2ncnc(C3CC3)c2CC1 (stereo not given),-13.4%
10,CCc1ocnc1C(=O)N1CCC2(CCCN(CC(C)(C)C)C2=O)C1 (stereo not given),32.2%
11,Cc1cn2c(n1)CCC(NC(=O)c1cc(C3CC3)[nH]n1)C2 (stereo not given),-1.14%
12,O=C(NC1CC1)N1CCc2ccc(=O)n(CC3CC3)c2CC1,-55.2%
13,O=C(Nc1cc(F)ccc1OCC1CCCO1)N1CCSCC1 (stereo not given),41.2%
14,CC(=O)N1CCc2nc(-c3ccc(F)cc3)nc(NC(C)C)c2CC1,64.7%
15,COc1ccc(Br)cc1CN(C)C(C)c1nc(C)no1 (stereo not given),4.82%
16,Cn1ccnc1N1CCN(C(=O)Cc2ccc(F)cc2)CC1,0%
17,Cc1csc(CNC(=O)N(C)Cc2cnn(C)c2)n1,54.4%
18,CCCC1c2cccn2CCN1C(=O)c1cc(CC)no1 (stereo not given),44.1%
19,CC(NCCCN1CCCC1=O)c1ccc(F)cc1N(C)C (stereo not given),-2.75%
20,CNC(=O)c1cc(C2CCCN2)n[nH]1 (stereo not given),31.3%
21,Cn1nc(C(=O)NCc2ccccn2)c2c1CCS(=O)(=O)C2,-45%
22,Cc1nc(C)n(C2CCCN(C(=O)Cc3csc(C(C)C)n3)C2)n1 (stereo not given),26.4%
